Hit rate of the full screen: of about 69,000 compounds, about 8,600 (12%) showed an effect of 50% or more. This is one part of a sample in which strong results are shown more often than they occur.
Each compound was assayed on Plasmodium berghei (assay: Screen against P. berghei liver stage (PbLuc), transformed with Luciferase, at 10uM). Conditions: tested at 10 uM.
Format: functional, HepG2

In order of rising INHIBITION:
1. Cc1ccnc(NCc2cn3c(C)csc3n2)n1  -125%
2. CCOc1cc(C)nc(N2CCN(C(=O)Cn3cc(C)cn3)CC2)n1  -83.4%
3. Cc1cccc(NC(=O)c2ccc(OCc3nnnn3C)cc2)n1  -83.3%
4. COCCO[C@H]1CCN(Cc2ccsc2)[C@H]1Cc1cccnc1  -67.6%
5. CCOc1ccc(Cl)cc1CCNC(=O)Cn1ccccc1=O  -47%
6. Cc1nc(C)c(C(=O)NCCNC(=O)Cc2ccc(F)cc2)s1  -29.9%
7. CN(C)CC(=O)N1Cc2nnn(C)c2C(COCc2ccccn2)C1 (stereo not drawn)  -27.9%
8. CC(=O)Nc1nc(C(=O)N2CCCCC2Cn2cccn2)cs1 (stereo not drawn)  -27.8%
9. O=C(CCC1CCCO1)N1CCc2nc(-c3cnccn3)nc(O)c2C1 (stereo not drawn)  -22.6%
10. c1cncc(CN2CCCn3nnc(CN4CCCC4)c3C2)c1  -19.8%
11. Cc1nc(C)n(CC2CCCN2Cc2cn3ccccc3n2)n1 (stereo not drawn)  -17.6%
12. Cc1ncsc1CN1CCC2(CC1)CC(=O)N(Cc1ccc(Cl)cc1)C2  -16%
13. CN1CCN(C(=O)Cn2ccc3c(Cl)cccc32)CC1  -13.6%
14. c1cncc(C[C@@H]2CC[C@H](CN3CCCOCC3)O2)c1  -13.1%
15. O=C(c1cc2cc(F)ccc2[nH]1)N1CCCCC1Cn1cccn1 (stereo not drawn)  -12.2%
16. COc1ccc(OCCC(=O)N2CCCC2Cn2cccn2)cc1 (stereo not drawn)  -10.1%
17. CSc1ncc(C(=O)N2C[C@@H]3CC[C@H]2CN(S(=O)(=O)N(C)C)C3)cn1  -9.92%
18. CCS(=O)(=O)NCC(=O)NC1(C)CCc2ccccc2C1 (stereo not drawn)  -9.39%
19. CN1CC(=O)N(c2ccccc2)CC12CCN(C(=O)c1ccnnc1)C2 (stereo not drawn)  -7.29%
20. c1cnc(N2CCCn3c(nnc3Cn3cccn3)C2)nc1  -7.24%
21. Cc1ncsc1C(=O)NCc1ccc(-c2n[nH]cc2C(=O)N(C)C)cc1  -3.05%
22. O=C(c1cccnc1)N1CCOC2(COCCN(c3cncnc3)C2)C1 (stereo not drawn)  -2.41%
23. CN(C)CC(=O)N1CC2(CCN(Cc3ccccc3)C2)C1  -2.35%
24. CCc1ccc(C(=O)N2CCCCC2Cn2cccn2)o1 (stereo not drawn)  -2.35%
25. COc1cc(C)ccc1OCC(=O)NS(=O)(=O)c1ccc(Br)s1  -2.19%
26. Cc1nnsc1C(=O)NCc1nn(C)c2c1COCC2  -2.09%
27. Cc1noc(C)c1CN1C[C@H]2CC[C@@H](C1)N(Cc1cc(F)cc(F)c1)C2  0.818%
28. CN1CCC(C)(CN(C)C(=O)c2ccc(CCC(C)(C)O)cc2)C1 (stereo not drawn)  1.71%
29. O=C(c1csc(C2CC2)n1)N1CCCC1Cn1cccn1 (stereo not drawn)  1.78%
30. CCc1nc(CC(=O)N2CCCC2Cn2cccn2)cs1 (stereo not drawn)  2.61%
31. Oc1nc(-c2cnccn2)nc2c1CCN(Cc1ccccn1)C2  2.71%
32. Cc1nn2c(NC(=O)CSc3ncccn3)csc2nc1=O  3.77%
33. CCN(CC)Cc1ccc(C(=O)N2CCCC2Cn2cccn2)o1 (stereo not drawn)  4.05%
34. O=C(c1cscn1)N1C[C@H]2CCCC(OCc3cccnc3)[C@H]2C1 (stereo partly drawn)  4.2%
35. CC(C)C(=O)N1CCN(Cc2ccccn2)CC2(CC(=O)N(C)C2)C1 (stereo not drawn)  5.04%
36. O=C(Cc1ccccn1)N1CCc2nc(-c3cnccn3)nc(O)c2C1  5.69%
37. Cc1cc(C)n(CC2CCCCN2C(=O)c2ccc3nncn3c2)n1 (stereo not drawn)  5.97%
38. Cc1nc(CC(=O)N2CCCCC2Cn2cccn2)cs1 (stereo not drawn)  7.08%
39. CC(C)N1CCC(C(=O)N2CCC(C(O)c3nccn3C)CC2)CC1 (stereo not drawn)  9.41%
40. CCNC(=O)[C@@H]1C[C@@H](N)CN1C(=O)C1(c2ccc(OC)cc2)CCCC1  9.55%
41. CCCN1CCCn2c(nc(CNC(=O)c3cnoc3C)cc2=O)C1  9.63%
42. CC(Cn1cccn1)NCCCc1nc(-c2cccs2)no1 (stereo not drawn)  10%
43. Cc1csc(C2CCCCN2C(=O)c2cn[nH]c2C)n1 (stereo not drawn)  11.6%
44. CS(=O)(=O)N1CCCC(Cc2ccnc(Nc3ccccn3)c2)C1 (stereo not drawn)  12.7%
45. Cc1nc(Cn2c3c(ccc2=O)CC(NC(C)C)CC3)cs1 (stereo not drawn)  13.6%
46. COCC(=O)N1CCC2(CC1)CC(=O)N(Cc1ccc(Cl)cc1)C2  14%
47. Cc1c(F)cc(C(=O)O)cc1S(=O)(=O)Nc1ccc(C#N)cc1  14.55%
48. Cc1cnn(C2CN(c3ncnc4[nH]ccc34)C2)c1  15%
49. Cc1cccc(CNC(C)c2ccc(OCC(=O)NC3CC3)cc2)c1 (stereo not drawn)  15.3%
50. Cc1cnc(N2CCCn3c(nnc3Cn3cccn3)C2)nc1  16.9%
51. NC(=O)c1csc(C(=O)N2CCCCC2Cn2cccn2)c1 (stereo not drawn)  17.8%
52. CCN(CC)Cc1ccc(C(=O)N2CCCCC2Cn2cccn2)o1 (stereo not drawn)  19.5%
53. Cn1cccc1C(=O)N1CCC(O)(CN2CCc3ccccc3C2)C1 (stereo not drawn)  20.4%
54. CCN(CC)CC(=O)N1CCCC1Cn1cccn1 (stereo not drawn)  21.5%
55. COc1ccc(NC(C)C(=O)N2CCN(c3ccccc3)CC2)cn1 (stereo not drawn)  21.6%
56. Cc1nc(CN2CCN(Cc3ccoc3)Cc3cccnc32)cs1  21.6%
57. CC(C)NC(=O)N1CCn2c(nnc2C2CCCN2)C1 (stereo not drawn)  23.4%
58. CS(=O)(=O)N1CC2(CCCN2Cc2ccc(Cl)cc2)Cc2ccccc21 (stereo not drawn)  23.4%
59. Cc1ccccc1-n1nc(C)c(CN(C)C(C)Cc2ccccn2)c1C (stereo not drawn)  24%
60. Cc1cc(NCCSc2nccn2C)n2nc(C)c(C)c2n1  24.7%
61. CC(O)c1cn(Cc2ccc(Cl)cc2)nn1 (stereo not drawn)  24.7%
62. Cc1c(C(=O)N2CCCSCC2)nnn1-c1ccccc1Cl  26%
63. COc1ccc(NC(C)C(=O)N2CCN(c3ncccn3)CC2)cn1 (stereo not drawn)  29.2%
64. CCC(NC1CSCCSC1)c1ccc(S(C)(=O)=O)cc1 (stereo not drawn)  29.4%
65. O=C(NC1(c2nccs2)CCCC1)c1cc(C2CC2)[nH]n1  29.8%
66. Cn1cccc1C(=O)N1CC2(CCN(C(=O)c3cccnc3)C2)C1  32.1%
67. O=C(NCC1OCCc2cn(CC3CCOCC3)nc21)c1ccncc1 (stereo not drawn)  32.2%
68. O=C(NC1CCCCC1)N1CCCC1c1nnc2n1CCNC2 (stereo not drawn)  32.5%
69. COc1ccccc1OCCC(=O)N1CCCC1Cn1cccn1 (stereo not drawn)  33.3%
70. CCc1ncc(C(=O)N2CCCCC2Cn2cccn2)s1 (stereo not drawn)  33.6%
71. Cc1ccsc1C(=O)N1CCC(O)(CN2CCc3ccccc3C2)C1 (stereo not drawn)  33.7%
72. CC(=O)NCC(=O)N1Cc2c(-c3cccc(C)c3)nc(N)nc2C1C (stereo not drawn)  34%
73. Cc1ccccc1SCC(=O)NC1CCC(n2cnnc2)CC1 (stereo not drawn)  34.1%
74. CNC(=O)C1(c2cnccn2)CCCN1C(=O)c1ccccc1 (stereo not drawn)  35.2%
75. Cc1cnn(CC2CCCCN2C(=O)c2ccc3nncn3c2)c1 (stereo not drawn)  35.9%
76. Cc1nnc(SCC(=O)Nc2csc3nc(=O)c(C)nn23)s1  36.3%
77. O=C(NC1(c2nccs2)CCCC1)c1cc(C2CC2)on1  36.5%
78. O=C(N1CCCCC1)N1CCCC1c1nnc2n1CCNC2 (stereo not drawn)  36.6%
79. O=C(c1cccs1)N1CCC(O)(CN2CCc3ccccc3C2)C1 (stereo not drawn)  37.5%
80. CC(=O)N1CCCCC1c1nnc2n1CCNC2 (stereo not drawn)  38.3%
81. CS(=O)(=O)N1Cc2ccccc2CC2(CCN(Cc3ccncc3)C2)C1 (stereo not drawn)  38.3%
82. O=C(c1cc(F)cc2[nH]cnc12)N1CCCC1Cn1cccn1 (stereo not drawn)  39.7%
83. Cc1ccnc(NC(=O)c2cccc(OCc3nnnn3C)c2)c1  39.8%
84. CS(=O)(=O)N1Cc2ccccc2CC2(CCN(Cc3ccccn3)C2)C1 (stereo not drawn)  40%
85. O=C(c1ccc2c(c1)CCC2)N1CCn2ncnc2C1  40.4%
86. CCOc1ncccc1CNC(=O)N1CCCC1c1ccsc1 (stereo not drawn)  40.9%
87. O=c1[nH]ncn1-c1cccc(C(F)(F)F)c1  42.1%
88. Cn1nc(C2CCN(C(=O)c3cnccn3)C2)cc1CCO (stereo not drawn)  45.2%
89. Cc1ncsc1C(=O)N1CCC(O)(CN2CCc3ccccc3C2)C1 (stereo not drawn)  45.6%
90. CC(=O)N1CC2(CCCN2Cc2ccc(Cl)cc2)Cc2ccccc21 (stereo not drawn)  46.6%
91. Cn1ccc(CN2CCC3(CC2)CC(Nc2cnccn2)CO3)n1 (stereo not drawn)  46.7%
92. COCC(=O)N1CCc2nc(-c3cnccn3)nc(O)c2C1  47.2%
93. Cc1nnc(N2C[C@H](OCc3cccnc3)[C@H]3OCCC[C@H]32)s1  47.9%
94. CC(=O)N1CC2(CCCN(Cc3ccc(Cl)cc3)C2)Cc2ccccc21 (stereo not drawn)  49.1%
95. Cc1nn2c(NC(=O)CSc3nccn3C)csc2nc1=O  50.8%
96. Cc1ccc(C(=O)N2CCC(O)(CN3CCc4ccccc4C3)C2)s1 (stereo not drawn)  51.5%
97. O=C(Cc1ccccn1)N1CCc2c(O)nc(-c3cnccn3)nc2C1  52%
98. O=C(c1csc(C2CC2)n1)N1CCCCC1Cn1cccn1 (stereo not drawn)  52.5%
99. COc1cc(C)ccc1OCCC(=O)N1CCCC1Cn1cccn1 (stereo not drawn)  52.7%
100. c1cnn(Cc2nnc3n2CCCN(c2nccs2)C3)c1  53.9%
101. NC(=O)c1ccc(C(=O)N2CCCCC2Cn2cccn2)s1 (stereo not drawn)  53.9%
102. O=C(c1ccc2nncn2c1)N1CCCCC1Cn1cccn1 (stereo not drawn)  54.4%
103. CC(C)NC(=O)N1CCCCC1c1nnc2n1CCNC2 (stereo not drawn)  54.9%
104. CS(=O)(=O)N1Cc2ccccc2CC2(CCN(Cc3ccccc3)C2)C1 (stereo not drawn)  55.7%
105. O=C(NC1(c2nccs2)CCCC1)c1[nH]nc(C2CC2)c1Cl  56.6%
106. CCN(CC)Cc1ccc(C(=O)N2CCCC2Cn2cccn2)cc1 (stereo not drawn)  56.85%
107. CC(=O)N1CC2(CCN(Cc3ccc(Cl)cc3)C2)Cc2ccccc21 (stereo not drawn)  57.3%
108. CC(=O)N1CC2(CCCCN2Cc2ccc(Cl)cc2)Cc2ccccc21 (stereo not drawn)  59%
109. Cc1nc(CC(=O)N2CCc3nc(-c4cnccn4)nc(O)c3C2)cs1  59.3%
110. CC(C)NC(=O)N1CCC(c2nnc3n2CCNC3)CC1  59.8%
111. Cc1cccc(NC(=O)c2cccc(OCc3nnnn3C)c2)n1  60%
112. CC(=O)N1CC2(CCN(Cc3ccc(Cl)cc3)CC2)Cc2ccccc21  61.5%
113. CC(=O)NCc1ccc(C(=O)N2CCCCC2Cn2cccn2)o1 (stereo not drawn)  61.7%
114. CCc1nc(CC(=O)N2CCCCC2Cn2cccn2)cs1 (stereo not drawn)  62.6%
115. Cc1ccnc(SCC(=O)Nc2csc3nc(=O)c(C)nn23)n1  72.8%
116. Cc1csc(C(=O)N2CCC(O)(CN3CCc4ccccc4C3)C2)c1 (stereo not drawn)  76.8%
117. O=C(c1cc(F)cc2[nH]cnc12)N1CCCCC1Cn1cccn1 (stereo not drawn)  77.4%
118. COc1ccc(NC(C)C(=O)N2CCCC2)cn1 (stereo not drawn)  78.2%
